Test results reported in PubChem BioAssay (NCATS).
Values without a mark were called inactive. Inconclusive results are not listed. Active and inactive are the calls of the source. Unless noted, the call rests on the fitted dose curve; in most records, active means well fitted activation curve with a large enough effect in the main read-out, with a control signal flat (not every such curve was filed as active); inconclusive means small, poorly fitted or top-dose-only effect, or effect the other way, or a change in a side signal; inactive means flat fitted curve, though single readings scatter.

These compounds were tested against 3',5'-cyclic-AMP phosphodiesterase 4B (Homo sapiens) (UniProt Q07343) (assay: qHTS Assay for Inhibitors of PDE-IV (AID 607; further: % of control where 0% means no effect)). Details: HEK293 ACTOne CNG channel cells, membrane potential fluorescence; series mostly up to 22.9 µM; activation (PDE inhibition): at the top concentration.
In short: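 Live HEK293 cells with a modified cyclic nucleotide-gated (CNG) channel report intracellular cAMP via membrane-potential dye fluorescence (ex 535/em 590 nm). Endogenous PDE-IV was targeted. Compounds were tested at up to 22.9 uM final; RO 20-1724 100 uM served as control.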

Sequence of 3',5'-cyclic-AMP phosphodiesterase 4B (Homo sapiens) (Q07343 whole entry, looked up): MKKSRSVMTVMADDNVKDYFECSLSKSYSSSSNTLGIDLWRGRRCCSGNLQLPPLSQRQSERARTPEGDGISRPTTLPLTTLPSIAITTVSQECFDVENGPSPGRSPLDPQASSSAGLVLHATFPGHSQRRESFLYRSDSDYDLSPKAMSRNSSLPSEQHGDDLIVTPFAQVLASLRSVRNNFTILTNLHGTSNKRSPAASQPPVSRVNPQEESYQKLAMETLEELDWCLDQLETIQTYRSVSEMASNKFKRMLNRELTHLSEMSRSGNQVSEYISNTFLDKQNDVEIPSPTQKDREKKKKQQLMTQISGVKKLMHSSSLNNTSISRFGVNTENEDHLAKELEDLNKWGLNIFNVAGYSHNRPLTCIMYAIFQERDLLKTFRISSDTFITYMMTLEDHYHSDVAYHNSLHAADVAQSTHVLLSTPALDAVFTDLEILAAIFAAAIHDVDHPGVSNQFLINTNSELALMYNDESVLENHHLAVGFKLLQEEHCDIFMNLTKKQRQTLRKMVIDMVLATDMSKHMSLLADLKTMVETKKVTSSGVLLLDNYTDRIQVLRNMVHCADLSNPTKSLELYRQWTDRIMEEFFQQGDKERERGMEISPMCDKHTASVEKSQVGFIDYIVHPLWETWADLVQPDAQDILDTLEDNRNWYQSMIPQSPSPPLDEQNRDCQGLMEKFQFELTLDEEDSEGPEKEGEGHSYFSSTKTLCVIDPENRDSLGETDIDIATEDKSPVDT

| Structure (SMILES) | activation (PDE inhibition) [%] |
| --- | --- |
| CCC(=O)OCN1C(=O)C=CC1=O | -9.19 |
| CN(C)CCCN1c2ccccc2Sc2cnccc21 | -4.5 |
| Oc1ccc(Cn2c(-c3ccc(O)cc3)nc3ccccc32)cc1 | 3.66 |
| O=C(O)CCc1c2ccc(=O)c(O)c-2oc2c(O)c(O)ccc12 | -3.13 |
| N#[N+]c1ccc(Nc2ccccc2)cc1 | 1.11 |
| O=c1c[n+](CCCC[n+]2cc(=O)o[nH]2)[nH]o1 | 2.09 |
| O=c1c2ccccc2sc2c(CO)ccc(NCCN3CCCCC3)c12 | 6.17 |
| c1ccc(NCCSc2nc3ccccc3s2)cc1 | -6.3 |
| Cc1cc(SCC(=O)c2ccc(Br)cc2)cc(C)[o+]1 | 6.84 |
| c1ccc([C@H](c2cccc3c2ccc2ccccc23)[C@H](c2ccccc2)c2cccc3c2ccc2ccccc23)cc1 | 1.2 |
| O=C(O)[C@@H](O)[C@@H](O)[C@@H](O)[C@@H](O)c1nc2ccccc2s1 | 7.91 |
| CC(C)NC[C@@H](O)c1ccc(O)c2ncccc12 | -8.65 |
| NCCSc1nc2ccccc2s1 | 0.775 |
| O=C(O)c1ccccc1-c1ccccc1C(=O)Nc1ccc2c(c1)Cc1cc(F)ccc1-2 | -11.2 |
| N/C(=N\O)c1cn([C@@H]2O[C@@H](CO)[C@H](O)[C@@H]2O)c2ncnc(NO)c12 | -2.36 |
| Cn1cnc([N+](=O)[O-])c1SCC(=O)O | 7.97 |
| ON(CCc1ccncc1)Cc1ccccc1 | 1.65 |
| Cc1cccc(C)c1NC(=O)Nc1ccc(S(N)(=O)=O)cc1 | -4.32 |
| COc1cc(C2SCCCCCCCCCCSC(c3ccc(O)c(OC)c3)SCCCCCCCCCCS2)ccc1O (configuration not stated) | -1.98 |

| Structure (SMILES) | activation (PDE inhibition) [%] |
| --- | --- |
| COc1cc(-c2[o+]c3cc(O)cc(O)c3cc2O)cc(O)c1O | 2.23 |
| CO[C@@H]1/C=C\O[C@]2(C)Oc3c(C)c(O)c4c(O)c(cc(O)c4c3C2=O)NC(=O)/C(C)=C\C=C/[C@H](C)[C@@H](O)[C@H](C)[C@H](O)[C@H](C)[C@H](OC(C)=O)[C@@H]1C | -7.14 |
| C/C(C[n+]1ccccc1)=N\N=C(N)N | 11.1 |
| C[N+](C)(C)c1ncnc2c1ncn2[C@@H]1CCCCO1 | 0.346 |
| O=C(O)CSc1nc2ccccc2[nH]1 | 3.57 |
| Cc1nc2cnc(N3CCNCC3)nc2n(-c2ccccc2)c1=O | 5.99 |
| N[C@@](CCc1ccccc1)(C(=O)O)c1ccccc1 | -5.32 |
| CC(=O)N[C@@H]1CONC1=O | 6.89 |
| O=C(O)CSc1ccn(Cc2ccccc2)c1 | 5.16 |
| CC(C)(N)CO[C@H]1C[C@H]2CC[C@@]1(C)C2(C)C | 4.91 |
| CC(C)(C)c1ccc(NS(=O)(=O)c2ccc(N)cc2)cc1 | 17 |
| O=C(O)c1nnsc1-c1csnn1 | 6.32 |
| COCCn1c(=O)c(-c2ccc(OC)cc2)nc2cnc(OC)nc21 | 5.44 |
| NC(N)=NC(N)=Nc1ccc(S(N)(=O)=O)cc1 | -1.97 |
| c1c[nH]c(CN2CCOCC2)n1 | 14.2 |
| CC(C)CSC[C@@H]1O[C@H](n2cnc3c(N)nccc32)[C@H](O)[C@@H]1O | 6.16 |
| C[C@@]12CCC(=O)C=C1CC[C@H]1[C@@H]2[C@@H](O)C[C@]2(C)[C@@H]1CC[C@@]2(O)C(=O)CO | 7.38 |
| CCNc1ncc2nc(C)c(=O)n(Cc3cccc(OC)c3)c2n1 | 28 |
| CC(=O)Nc1nc(NC(C)=O)c2[nH]c(CO)nc2n1 | 0.953 |

Each compound was assayed against Cytochrome P450 2C9 (Homo sapiens) (UniProt P11712) (assay: qHTS Assay for Inhibitors and Substrates of Cytochrome P450 2C9 (AID 883; active means well fitted curve in the direction sought with a large enough effect; an effect the other way counts as inactive or inconclusive; further: nearly all actives have a fitted effect of over 60% in size; further: potency means the concentration at half of the fitted maximal effect; on activity change, negative = inhibition: on the % scale 0 is the no-effect control and ±100 the full control effect)). Details: recombinant CYP2C9, luciferin-H luminescence, 60 min; series mostly up to 11.4 µM; activity change, negative = inhibition: at the top concentration.
In short: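 Human CYP2C9 (10nM) with Luciferin-H at 100uM (its KM) in 25mM KPO4; compound preincubated 10 min at 37C, then NADPH regeneration for 60 min at 37C. Luciferin read by luminescence after detection reagent; normalized to 57uM sulphaphenazole as full inhibition.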

Sequence of Cytochrome P450 2C9 (Homo sapiens) (P11712 whole entry, looked up): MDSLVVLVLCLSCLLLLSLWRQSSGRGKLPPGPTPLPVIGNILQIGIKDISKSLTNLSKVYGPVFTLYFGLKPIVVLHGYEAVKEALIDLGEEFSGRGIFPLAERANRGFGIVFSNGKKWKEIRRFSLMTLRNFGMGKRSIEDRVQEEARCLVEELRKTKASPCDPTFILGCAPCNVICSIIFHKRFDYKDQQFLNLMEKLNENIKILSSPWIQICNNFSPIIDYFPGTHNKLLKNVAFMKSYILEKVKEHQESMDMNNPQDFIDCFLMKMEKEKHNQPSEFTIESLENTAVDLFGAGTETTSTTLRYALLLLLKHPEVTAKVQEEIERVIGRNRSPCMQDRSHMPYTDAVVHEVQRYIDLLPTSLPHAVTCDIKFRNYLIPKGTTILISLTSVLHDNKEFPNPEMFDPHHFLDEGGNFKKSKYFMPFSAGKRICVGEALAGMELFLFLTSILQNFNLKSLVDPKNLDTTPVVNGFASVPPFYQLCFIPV

| Structure (SMILES) | Potency | activity change, negative = inhibition [%] |
| --- | --- | --- |
| Cc1cc(SCC(=O)c2ccc(Br)cc2)cc(C)[o+]1 | 2.51 µM (active) | – |
| NCCSc1nc2ccccc2s1 | 1.58 µM (active) | – |
| O=C(O)c1ccccc1-c1ccccc1C(=O)Nc1ccc2c(c1)Cc1cc(F)ccc1-2 | 2.51 µM (active) | – |
| ON(CCc1ccncc1)Cc1ccccc1 | 3.98 µM (active) | – |
| C/C(C[n+]1ccccc1)=N\N=C(N)N | – | 34 |
| COc1ccccc1CCn1c(=O)c(-c2ccc(F)cc2)nc2cncnc21 | 3.98 µM (active) | – |

The compounds below were run against Cytochrome P450 3A4 (Homo sapiens) (UniProt P08684) (assay: qHTS Assay for Inhibitors and Substrates of Cytochrome P450 3A4 (AID 884; active means well fitted curve in the direction sought with a large enough effect; an effect the other way counts as inactive or inconclusive; further: potency means the concentration at half of the fitted maximal effect; nearly all actives have a fitted effect of over 50% in size)). Details: recombinant CYP3A4, Luciferin-PPXE luminescence; series mostly up to 57.1 µM; activity change, negative = inhibition: at the top concentration.
In short: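 20 nM human CYP3A4 with 25 uM Luciferin-PPXE (at KM) in 200 mM KPO4, preincubated 10 min with compound; NADPH regeneration started a 60 min RT reaction. Luciferin detected by luminescence, normalized to 57 uM ketoconazole as full inhibition.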

Sequence of Cytochrome P450 3A4 (Homo sapiens) (P08684 whole entry, looked up): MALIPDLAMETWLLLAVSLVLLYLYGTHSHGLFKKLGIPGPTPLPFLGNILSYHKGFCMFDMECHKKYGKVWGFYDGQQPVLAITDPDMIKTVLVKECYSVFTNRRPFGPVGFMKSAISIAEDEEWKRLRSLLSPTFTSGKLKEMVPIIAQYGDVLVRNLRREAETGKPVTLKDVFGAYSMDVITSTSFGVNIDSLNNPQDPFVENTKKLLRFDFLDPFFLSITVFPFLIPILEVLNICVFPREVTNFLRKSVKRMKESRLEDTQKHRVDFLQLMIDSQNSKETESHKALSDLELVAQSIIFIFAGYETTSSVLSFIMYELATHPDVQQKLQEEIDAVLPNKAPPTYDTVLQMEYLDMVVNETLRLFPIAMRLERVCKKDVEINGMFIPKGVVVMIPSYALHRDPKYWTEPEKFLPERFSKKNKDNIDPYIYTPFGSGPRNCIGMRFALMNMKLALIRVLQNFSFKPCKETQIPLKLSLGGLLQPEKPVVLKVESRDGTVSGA

| Structure (SMILES) | Potency |
| --- | --- |
| NCCSc1nc2ccccc2s1 | 3.16 µM (active) |
| COc1ccccc1CCn1c(=O)c(-c2ccc(F)cc2)nc2cncnc21 | 3.98 µM (active) |
| CCNc1ncc2nc(C)c(=O)n(Cc3cccc(OC)c3)c2n1 | 7.94 µM (active) |

Each compound was assayed against Cytochrome P450 3A4 (Homo sapiens) (UniProt P08684) (assay: qHTS Assay for Activators of Cytochrome P450 3A4 (AID 885; active means well fitted curve in the direction sought with a large enough effect; an effect the other way counts as inactive or inconclusive; further: nearly all actives have a fitted effect of over 65% in size)). Details: recombinant CYP3A4, Luciferin-PPXE luminescence, 60 min; series mostly up to 11.4 µM; activity change, positive = activation: at the top concentration.
In short: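 Quantitative HTS format: compounds preincubated with 20nM human CYP3A4 and Luciferin-PPXE substrate at KM, reaction started by NADPH regeneration, stopped after 60 min, luciferase luminescence read 20 min later.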

| Structure (SMILES) | activity change, positive = activation |
| --- | --- |
| CN(C)CCCN1c2ccccc2Sc2cnccc21 | -85.3% |
| O=c1c2ccccc2sc2c(CO)ccc(NCCN3CCCCC3)c12 | -41% |
| NCCSc1nc2ccccc2s1 | -64.6% |
| ON(CCc1ccncc1)Cc1ccccc1 | -83.5% |
| CO[C@@H]1/C=C\O[C@]2(C)Oc3c(C)c(O)c4c(O)c(cc(O)c4c3C2=O)NC(=O)/C(C)=C\C=C/[C@H](C)[C@@H](O)[C@H](C)[C@H](O)[C@H](C)[C@H](OC(C)=O)[C@@H]1C | -56.6% |
| Cc1nc2cnc(N3CCNCC3)nc2n(-c2ccccc2)c1=O | -47.9% [at 57.1 µM] |
| COc1ccccc1CCn1c(=O)c(-c2ccc(F)cc2)nc2cncnc21 | -108% [at 57.1 µM] |
| CC(C)(C)c1ccc(NS(=O)(=O)c2ccc(N)cc2)cc1 | -50.3% |
| COCCn1c(=O)c(-c2ccc(OC)cc2)nc2cnc(OC)nc21 | -70.4% [at 57.1 µM] |
| CCNc1ncc2nc(C)c(=O)n(Cc3cccc(OC)c3)c2n1 | -114% [at 57.1 µM] |
